From PubChem BioAssay AID2676 (National Center for Advancing Translational Sciences (NCATS), 2010) come the findings set out here.

Structures are written as SMILES. Out of some 370,000 compounds screened, about 1,100 (0.3%) were called active. Inconclusive results (about 1%) are left out. The sample holds actives, similar compounds and a random draw of the others, so the mix is not that of the screen. Values without a mark were called inactive. Calls come from the whole dose curve; as a rule, active = well fitted activation curve with a large enough effect; inconclusive = small, poorly fitted or top-dose-only effect; inactive = flat fitted curve, though single readings scatter.
% is set by controls: 0 for no effect and ±100 for the full control effect.

Chain of Relaxin receptor 1 (Homo sapiens) (Q9HBX9 whole entry, looked up): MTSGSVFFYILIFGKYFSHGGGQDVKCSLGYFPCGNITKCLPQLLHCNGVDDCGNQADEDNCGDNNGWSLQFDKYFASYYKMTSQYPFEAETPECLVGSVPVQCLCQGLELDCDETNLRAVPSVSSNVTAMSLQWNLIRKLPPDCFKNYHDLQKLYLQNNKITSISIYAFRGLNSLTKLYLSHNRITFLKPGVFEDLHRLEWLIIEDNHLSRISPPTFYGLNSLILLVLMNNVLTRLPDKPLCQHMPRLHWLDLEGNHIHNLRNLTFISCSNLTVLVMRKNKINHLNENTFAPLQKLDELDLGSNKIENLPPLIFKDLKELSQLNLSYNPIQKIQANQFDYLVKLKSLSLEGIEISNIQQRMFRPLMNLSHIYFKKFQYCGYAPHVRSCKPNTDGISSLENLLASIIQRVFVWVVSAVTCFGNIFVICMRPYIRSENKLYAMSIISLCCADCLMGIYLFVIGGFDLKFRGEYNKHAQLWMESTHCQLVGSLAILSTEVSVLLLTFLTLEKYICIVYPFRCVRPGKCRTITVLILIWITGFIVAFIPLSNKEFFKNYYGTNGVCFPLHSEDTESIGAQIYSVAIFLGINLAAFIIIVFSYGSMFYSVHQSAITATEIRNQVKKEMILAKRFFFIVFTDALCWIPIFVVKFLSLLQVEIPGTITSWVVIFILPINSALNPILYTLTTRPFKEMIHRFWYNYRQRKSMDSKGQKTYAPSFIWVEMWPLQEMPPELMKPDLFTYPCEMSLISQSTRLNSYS

In this assay the target is Relaxin receptor 1 (Homo sapiens) (UniProt Q9HBX9). Briefly: qHTS Assay for Agonists of the Relaxin Receptor RXFP1. Note: nearly all actives have a fitted effect of over 60% in size. To be noted: HEK293T-RXFP1 cAMP TR-FRET, 30 min; series mostly up to 57.5 µM; activation: at the top concentration. The text has this:
NIH Chemical Genomics Center [NCGC] NIH Molecular Libraries Probe Production Centers Network [MLPCN] MLPCN Grant: R03 MH085705-01A1 Assay Submitter (PI): Alexander Agoulnik NCGC Assay Overview: The relaxin hormone is involved in the variety of biological functions in normal tissues and diseases. The role of relaxin is well-established in female reproduction and parturition, mammary gland and endometrial development, maintenance of myometrial quiescence during pregnancy. Relaxin signaling through its G protein-coupled receptor (GPCR) RXFP1 results in ECM remodeling through regulation of collagen deposition, cell invasiveness, proliferation and overall tissue homeostasis. […] Recombinant human relaxin (rhRlx) is currently being tested in clinical trials as a protective agent in congestive heart failure, in treating severe preeclampsia, and as an anti-fibrotic agent in systemic sclerosis. Upon relaxin binding RXFP1 activation leads to the activation of adenylate cyclase (AC) via Gs. cAMP will activate PKA, which phosphorylates many signaling proteins. Thus, detection of cAMP increase is an easy and reliable indication of relaxin receptor activation. To screen for agonists of the relaxin receptor, a HEK293T cell line stably transfected with RXFP1 was used. RXFP1 activation was assayed by changes in cAMP levels as detected with a time-resolved fluorescence energy transfer (TR-FRET) cAMP detection kit.
NCGC Assay Protocol Summary: This is a cell-based assay for cAMP second messenger response to screen for agonists of the RXFP1 receptor. The assay was conducted in the presence of a PDE4 inhibitor (Ro 20174). The cells were lysed and the cAMP levels were measured with a TR-FRET cAMP kit. Presence of cAMP in the cell lysate disrupts binding between the cryptate-labeled anti-cAMP and d2-labeled cAMP pair, leading to a decrease in the TR-FRET signal. Data were normalized to the controls for basal activity (buffer only) and 100% activity (29 nM porcine relaxin). The EC50 values were determined from concentration-response data modeled with the standard Hill equation 1536-well assay protocol for the HEK293 RXFP1 cAMP assay: (1) Add 3 ul HEK293 RXFP1 cell culture. 2000 cells/well in DMEM/F12, 10% FBS, 1x Pen/Strep (dispensed offline with MultiDrop Combi). (2) Incubate 16-24 hr at 37C, 5% CO2. (3) Add 1 ul 400uM Ro20174 in DPBS, 0.05% BSA, 0.005% Tween 20. (3) Add 23 nl compounds in DMSO solution. Final concentration was 0.5 - 58 uM. (4) Incubate 30 min at 37C, 5% CO2. (5) Add 1 ul cAMP-d2 in lysis buffer (HTRF cAMP HiRange kit, CisBio). (6) Add 1 ul anti-cAMP antibody-cryptate in lysis buffer (HTRF cAMP HiRange kit, CisBio). (7) Incubate 30 min at room temperature. (6) Detect the assay plate in a ViewLux plate reader (PerkinElmer) with Ex=320 nm, Em1=615 nm and Em2=665 nm. Keywords: relaxin, RXFP1, RXFP2, G-protein coupled receptor, cAMP, agonist, high throughput screening, MLSMR, MLSCN, NIH Roadmap, qHTS and NCGC
In general terms: qHTS replaces the single test concentration by a dilution series.
Turning to `O=C(c1ccc2c(c1)N(Cc1ccccc1)C(=O)c1ccccc1S2(=O)=O)N1CCC(Cc2ccccc2)CC1`, the “activation” value is 0.856%.

For `CCCCN1C(=O)c2[nH]nc(-c3ccccc3O)c2C1c1cccc(OCc2ccccc2)c1` (stereo not given), the “activation” value is 1.42%.

`COC(=O)c1ccccc1NC(=O)C(Cc1ccccc1)N1Cc2ccccc2C1=O` (stereo not given): the “activation” value was 4.06%.

As to `CCN(C(=O)c1sc2cc(OC)ccc2c1Cl)c1ccccc1`, the “activation” value is 1.04%.

For `COc1ccc2c(c1)CCc1c(C(=O)Nc3cc(C)ccc3O)noc1-2`, the “activation” value was -4.18%.

In the case of `Cc1ccccc1NC(=O)c1cc2c([nH]c1=O)CC(C)(C)CC2=O`, the “activation” value was 19%.

Regarding `Cc1c(-c2nsc(NC(=O)c3cccc(Cl)c3)n2)nnn1-c1ccccc1C(F)(F)F`, the “activation” value is -0.886%.

For `COc1cccc(-n2c(=O)c3c(C)c(C(=O)N(C)C)sc3n(Cc3cccc(C)c3)c2=O)c1`, the “activation” value was 2.04%.

`CCOc1ccccc1NC(=O)Cn1c(=O)n(Cc2ccccc2)c(=O)c2c(C)c(C(=O)N(C)C)sc21`: the “activation” value was 2.17%.

As for `O=C(c1ccc(C(F)(F)F)cc1)N1CCC(c2nc(-c3ccc(S(=O)(=O)N4CCCC4)cc3)no2)CC1`, the “activation” value was -4.31%.

Consider `CCCCOc1ccc(CNC(=O)c2ccc3c(c2)N(C)C(=O)C2CCCCN32)cc1` (stereo not given), for which the “activation” value was -0.99%.

Turning to `COc1ccc(-n2c(SCC(N)=O)nc3c(oc4ccccc43)c2=O)cc1`, the “activation” value is 0.504%.

Consider `Cc1ccc2nc3c(cc(C(=O)NC4CCCCC4)c(=N)n3C(C)C)c(=O)n2c1`, for which the “activation” value is 5.26%.

Take `COc1ccc(N2CCN(C3=NS(=O)(=O)C(c4cccc(Br)c4)=C3C)CC2)cc1`: the “activation” value is -0.541%.

In the case of `CC1=C(C(=O)N2CCN(c3cccc(C(F)(F)F)c3)CC2)C2(CCCCC2)OC1=O`, the “activation” value is -0.574%.

In the case of `COc1ccc(S(=O)(=O)Nc2cc3c(C(=O)OC(C)C)c(C)oc3c3ccccc23)cc1`, the “activation” value was 1.2%.

Regarding `O=C(NCCc1ccccc1)c1cnc2sc(N3CCCC3)nn2c1=O`, the “activation” value is 8.9%.

`Cc1ccc(-c2nn(CCC(=O)Nc3ccc(OC(F)(F)F)cc3)c(=O)c3ccccc23)cc1`: the “activation” value was 6.25%.

Regarding `CC1=C(c2ccc(F)cc2)S(=O)(=O)N=C1N1CCC(C(=O)NCCc2ccccc2C)CC1`, the “activation” value is 2.67%.

For `Cc1nn(Cc2ccc(F)cc2)c(C)c1NC(=O)c1cc(CC(C)C)on1`, the “activation” value is -1.08%.

Regarding `CC(C)(C)OC(=O)N1CCC(c2c(C(=O)N3CCN(c4cccc(Cl)c4)CC3)cnn2-c2cccc(Cl)c2)CC1`, the “activation” value is 2.09%.

In the case of `COc1cccc(C2C(C(=O)Nc3ccc(C)cc3C)=C(C)Nc3c(C(=O)Nc4ccccc4)cnn32)c1` (stereo not given), the “activation” value is -1.61%.

`COc1cccc(CNC(=O)Cn2c(=O)c3cccn3c3ccc(F)cc32)c1OC`: the “activation” value is 2.2%.

In the case of `Cc1cccc(NC(c2cccc(F)c2)c2ccc3ccc(C)nc3c2O)n1` (stereo not given), the “activation” value was 1.58%.

On to `CC(C)(C)c1ccc(C(=O)NCC(c2ccco2)S(=O)(=O)c2ccc(F)cc2)cc1` (stereo not given), for which the “activation” value was 1.03%.
